The supplement of paper PMC9948646

test system: gramicidin D channels in DC22:1PC lipid vesicles (bilayer-modifying potency); assay: initial Tl+ fluorescence quench rate relative to no-drug control (NormRate, gramicidin monomer-dimer shift) (ratio (fold of control)); higher = stronger bilayer-modifying effect (equilibrium shifted toward conducting dimers), active = 1.5 or more; conditions: 10 µM; lipid concentration 50 µM; temperature: 25 °C
Description: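 Stopped-flow fluorescence quench assay: ANTS-loaded DC22:1PC large unilamellar vesicles doped with gramicidin D (1:2000), 50 µM lipid, equilibrated 10 min with 10 µM drug (0.1% DMSO), mixed with Tl+ quench buffer at 25°C. Initial quench rate (Tl+ influx) was fitted with a modified stretched exponential and normalised to the no-drug control rate (NormRate); duplicates from two independent LUV preparations (triplicates for 7 drugs).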

Initial Tl+ fluorescence quench rate, active:
Nc1ccc2ncnc(Nc3ccc(OCc4cccc(F)c4)c(Cl)c3)c2c1 2.58
CC(C)(C)n1nc(Cc2ccc(F)c(Cl)c2)c2c(N)ncnc21 1.84
O=C(Nc1ccc(N2CCNCC2)cc1)c1ccn2ncc(-c3cccc(Cl)c3)c2n1 2.57
C[C@H](c1ccc2c(c1)CCCC2)N(C)c1ncc2c(N)nc(N)nc2n1 2.15
Cc1noc(C)c1C(=O)N1CCC[C@@H](c2[nH]c3c(C)cccc3c2-c2ccncc2)C1 1.73
OC[C@H]1O[C@@H](n2c3ccc(Cl)cc3c3c(-c4cc5ccccc5o4)ncnc32)[C@H](O)[C@H]1O 3.52
CN1CCN(S(=O)(=O)c2ccc(-c3ccc4c(Nc5ncc(Cl)cn5)ccnc4c3)cc2)CC1 2.76
Cc1cc(C)c2cc(C(=O)NC3CCCCCCC3)[nH]c2c1 1.78
CCN(CC)S(=O)(=O)c1ccc(Cl)c(C(=O)Nc2ccc3nc(C)sc3c2)c1 2.06
C[C@@H](c1cc(Cl)cc(Cl)c1)N(C)c1ncc2c(N)nc(N)nc2n1 2.71

Initial Tl+ fluorescence quench rate, inactive:
CNc1snc(C)c1C(=O)NCCOc1ccc(OC)cc1 1.06
CN1CCC(c2cc(-c3ccncc3)c(-c3ccc(F)cc3)[nH]2)CC1 1.03
c1ccc2c(c1)CN(CC1CC1)CC1(CCN(Cc3c[nH]c4cnccc34)CC1)O2 1.06
Cc1nn2c(=O)c3c([nH]c2c1-c1ccc(Cl)cc1)CCCC3 1.13
Nc1nccc2ccc(Oc3ccncc3)cc12 1.1
CCc1nc2ccc(Cl)cn2c1C(=O)NCc1ccc(N2CCC(c3ccc(OC(F)(F)F)cc3)CC2)cc1 1.09
Nc1ncnc2c1c(Cc1cccc3ccccc13)nn2CC1CCNCC1 1.15
Nc1ncnc2c1c(-c1cnc3ccccc3c1)nn2CC1CCNCC1 1.07
COc1ccc(S(=O)(=O)Nc2ccc(CN3CCN(C(=O)c4cccc(C#N)c4)CC3)cc2)cc1 1.41
CC1(C)Cc2c(c(N3CCOCC3)nc3snc(Br)c23)CO1 1.26
CCOc1ccc2cc(-c3nn(C(C)(C)C)c(N)c3C(N)=O)cnc2c1 1.21
COc1ccc(-c2nc(-c3cccc(NC(=O)Cc4ccc(F)cc4)c3)no2)cc1OC 1.47
Cc1cc(C)n(-c2ccc(NC(=O)C3CCN(Cc4cnc(C)s4)CC3)cc2)n1 1.01
Nc1ncc(-c2cn[nH]c2)cc1-c1nc2cc(Cl)cnc2[nH]1 1.08
CC(C)[C@@H](Oc1cccc2ccccc12)C(=O)O 1.1
Clc1cccc([C@@H](c2ccc(CN3CCNCC3)cc2)n2ccnc2)c1 1.17
C[C@H]1C[C@@H]1C(=O)NC1CCN(CC2(c3ccccc3)CCCCC2)CC1 1.06
O=C(NCc1ccco1)N1CCN(Cc2ccc(Cl)s2)CC1 1.03
CN1CCN(c2nccc3nc(-c4ccc(F)c(F)c4)[nH]c23)CC1 1.11
Clc1ccc(CN2CCN(C3=NCCN3)CC2)cc1Cl 1.2
CCOc1ccc2cc(-c3nn(CC4CCN(C)CC4)c4ncnc(N)c34)ccc2c1 1.16
O=C(Nc1ccc(N2CCNCC2)nc1)c1oc(-c2ccccc2)nc1C(F)(F)F 1.47
COc1cc(C2=NCCN2)ccc1-c1cn(-c2cccc(C3=NCCN3)c2)nn1 1.01
COc1ccc(-c2cncc3ccc(C(=O)NCCCn4ccnc4)nc23)cc1 1.03
O=C(Nc1nc(-c2ccccn2)cs1)[C@H]1C[C@@H]1c1ccccc1F 1.41
Cc1cc(O)nc(-n2nc(C)cc2C)n1 1.04
O=C(Nc1cnc2ccccc2c1)c1cccc(-n2cnnn2)c1 1.26
